High-throughput results as filed in PubChem.
Rows were chosen to be rich in hits. Some 1.2% of all compounds tested hit in one or more screens of this group.
TRb SRC2 PPI – inhibitors of human thyroid hormone receptor beta-SRC2 interaction. Potency, µM (top dose mostly 106 µM), for inactives: at the top dose activity change, negative = inhibition, actives largely listed as inhibitors. TRbeta-SRC2 peptide binding, fluorescence polarization; receptor liganded with 1 µM T3. AID 1469. P10828. 280,000 compounds, 0.065% hits;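 also: plate controls were bound peptide for no effect and peptide without receptor for full effect; nearly all actives have a fitted effect of over 50% in size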
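Binding of a 20-amino-acid Texas Red SRC2 peptide (20 nM) to TRb ligand-binding domain (0.6 uM) with agonist T3 at 1 uM was followed by fluorescence polarization after a 5 hr room-temperature incubation.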
RGS12 GoLoco inh – blocks human Gai1 binding to RGS12 GoLoco peptide, red readout. 230,000 compounds, 0.44% hits. Gai1:RGS12 GoLoco peptide FP, rhodamine, 10 min. Potency, µM (titrated, usually from 61.6 µM), for inactives: top-dose activity, negative = inhibition, usual class: inhibitors; active = well fitted inhibition curve with a large enough effect, not every such curve was filed as active; inactive = no such curve, though single readings can be large or run the other way; also: nearly all actives have a fitted effect of over 30% in size
GCN5L2 inh – inhibitors of human GCN5L2 histone acetyltransferase. Q92830. GCN5L2 HAT assay, ThioGlo1 CoA-SH fluorescence. Potency, µM (top dose mostly 58.9 µM), for the others: at the highest dose activity change, negative = inhibition, most hits filed as inhibitors. 390,000 compounds, 0.21% hits
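Free CoA generated was detected with ThioGlo1 (50uM) fluorescence at Ex340nm/Em540nm, read immediately and after 20 min at room temperature. Enzyme, 20 nM in HEPES pH 7.5 buffer, saw compounds 15 min before adding 75uM H3(1-25) peptide and 70uM acetyl-CoA.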
TexasRed fluor – Texas Red fluorescence interference in TRb-SRC2 counter-screen | AID 1479 | 280,000 compounds, 0.29% hits | Potency, µM (highest dose often 106 µM), for inactives: at the highest dose fluorescence change, negative = quenching | TRb/SRC2 Texas Red total fluorescence interference; active = well fitted curve in either direction with a large enough effect; inconclusive = small, poorly fitted or top-dose-only effect
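Human TRβ ligand-binding domain (0.6 uM) and Texas Red SRC2 peptide (20 nM) in Tris buffer with 1 uM T3 and 5% DMSO were incubated with pinned compound for 5 hr at ambient temperature. Total fluorescence was computed as S + 2P (555/632 nm).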
VDR inhibitor – vitamin D3 receptor (human) inhibition. Potency, µM, without a hit: max response, negative = inhibition, hits mostly inhibitors. AID 504847. VDR-SRC2-3 peptide fluorescence polarization, 2 h. 400,000 compounds, 0.93% hits
Target sequence (P11473 whole entry, looked up): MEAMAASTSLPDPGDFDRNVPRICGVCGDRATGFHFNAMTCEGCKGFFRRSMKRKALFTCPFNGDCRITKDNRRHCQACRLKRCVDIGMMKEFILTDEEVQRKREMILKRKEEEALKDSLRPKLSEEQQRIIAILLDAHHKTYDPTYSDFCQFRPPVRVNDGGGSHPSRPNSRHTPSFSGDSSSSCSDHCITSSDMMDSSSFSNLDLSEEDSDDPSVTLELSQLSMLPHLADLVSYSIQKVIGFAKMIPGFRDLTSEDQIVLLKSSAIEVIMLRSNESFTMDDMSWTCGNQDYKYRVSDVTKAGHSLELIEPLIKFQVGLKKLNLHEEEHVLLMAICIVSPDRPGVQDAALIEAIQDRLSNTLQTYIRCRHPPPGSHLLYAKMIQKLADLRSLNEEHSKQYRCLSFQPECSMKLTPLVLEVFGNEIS
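Reagent solutions, kept cold and dark, are dispensed first; compounds are then pinned in at 23 nl, plates briefly spun, and incubated 2 h at ambient temperature. Inhibition of VDR–SRC2-3 peptide binding is read by fluorescence polarization.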
The depositor's hits bear a star; [ ] = another dose, or the depositor's remark. Unless noted, calls follow the shape of the dose curve; as a rule, active = well fitted curve in the direction sought with a large enough effect; inconclusive = small, poorly fitted or top-dose-only effect, or another doubt; inactive = no such curve, though single readings can be large; an effect the other way counts as inactive or inconclusive. Unless noted, % is scaled to controls: 0 for no effect and ±100 for the full control effect; potency is read from the fitted curve at half-maximal effect.

How did CC1CCc2cc(F)cc3c2N1C(=O)C(C(=O)Nc1cnccn1)C3=O (configuration not stated) do in these assays?
VDR inhibitor: -8%

How did COc1cc(-c2ccc(N=Nc3ccc4c(S(=O)(=O)O)cc(S(=O)(=O)O)c(N)c4c3O)c(OC)c2)ccc1N=Nc1ccc2c(S(=O)(=O)O)cc(S(=O)(=O)O)c(N)c2c1O do in these assays?
TRb SRC2 PPI: 25µM*; RGS12 GoLoco inh: 30%; GCN5L2 inh: 4µM*; TexasRed fluor: 16µM*[fluorescent]; VDR inhibitor: inconclusive

How did C=C1C(=O)OC2CC1C(OC(C)=O)CC(C)=CCCC(C)=CCC[C@@]2(C)O (some centres not stated) do in these assays?
TRb SRC2 PPI: -2%; RGS12 GoLoco inh: 1%; GCN5L2 inh: -10%; TexasRed fluor: 0%; VDR inhibitor: 35µM*

How did COCCNC(=S)Nc1ccc(N2CCCCC2)cc1 do in these assays?
TRb SRC2 PPI: -5%; RGS12 GoLoco inh: -10%; GCN5L2 inh: -12%; TexasRed fluor: -1%; VDR inhibitor: 32µM*

What do the screens show for `CCOc1ccc(S(=O)(=O)N(C)CC(=O)NCc2ccco2)cc1`?
GCN5L2 inh: -6%; VDR inhibitor: 9%

How did Cc1c(N/N=C(\C#N)C(=O)c2ccccc2)c(=O)n(-c2ccccc2)n1C do in these assays?
TRb SRC2 PPI: -12%; RGS12 GoLoco inh: -1%; GCN5L2 inh: -3%; TexasRed fluor: 2.2µM*[quencher]; VDR inhibitor: -13%

What do the screens show for `CCN(Cc1c(F)cccc1Cl)c1c([N+](=O)[O-])cc(C(F)(F)F)cc1[N+](=O)[O-]`?
TRb SRC2 PPI: -4%[201 µM]; TexasRed fluor: -2%[201 µM]

Results for O=c1cnc2cncnc2n1Cc1ccccc1Cl ?
RGS12 GoLoco inh: 11%; GCN5L2 inh: -4%; VDR inhibitor: 40µM*

How did O=C(CNS(=O)(=O)c1ccc2ccccc2c1)OCC(=O)c1ccc(Br)s1 do in these assays?
TRb SRC2 PPI: 7%; RGS12 GoLoco inh: 52%; GCN5L2 inh: -2%; TexasRed fluor: 1%; VDR inhibitor: -19%

How did CCOc1cc(C=O)cc(N=Nc2cccc([N+](=O)[O-])c2)c1O do in these assays?
GCN5L2 inh: -5%; VDR inhibitor: 6%

What do the screens show for `CC(C)S`?
TRb SRC2 PPI: 0%; RGS12 GoLoco inh: -6%; TexasRed fluor: 1%

Results for Cc1[nH][nH]c(=O)c1C(c1ccc(-c2ccc(Cl)c(C(=O)O)c2)o1)c1c(C)[nH][nH]c1=O ?
TRb SRC2 PPI: -26%; RGS12 GoLoco inh: -7%; GCN5L2 inh: -22%; TexasRed fluor: -2%; VDR inhibitor: 40µM*

How did C[C@H](NC(c1cccc2nc(O)c(O)nc12)P(=O)(O)O)c1ccc(Br)cc1 (some centres not stated) do in these assays?
TRb SRC2 PPI: -2%; GCN5L2 inh: -10%; TexasRed fluor: -6%; VDR inhibitor: 18%

How did COc1cccc(-c2nnc3n2N=C(c2c(OC)cccc2OC)CS3)c1 do in these assays?
TRb SRC2 PPI: -2%; TexasRed fluor: -1%

What do the screens show for `C=CC1=C(C(=O)O)N2C(=O)[C@@H](NC(=O)C(N=O)c3csc(N)n3)[C@H]2SC1` (some centres not stated)?
TRb SRC2 PPI: 9%; RGS12 GoLoco inh: -19%; GCN5L2 inh: -12%; TexasRed fluor: -2%; VDR inhibitor: 45µM*

Results for O=C(Nc1ccc(Nc2ccccc2)cc1)c1ccc(Cl)c([N+](=O)[O-])c1 ?
GCN5L2 inh: -12%; VDR inhibitor: 7%

What do the screens show for `Cc1cnc(CNc2ncnc3ccc(-c4ccccc4C(F)(F)F)cc23)cn1`?
RGS12 GoLoco inh: 7%; GCN5L2 inh: -18%; VDR inhibitor: -29%

Results for COC/C=C/C1=CC2=CC(=O)C(C)(OC(=O)c3cnc4ccccc4n3)C(=O)C2=CN1Cc1ccc2c(c1)OCO2 (configuration not stated) ?
TRb SRC2 PPI: -3%[11.2 µM]; RGS12 GoLoco inh: 5%[14.2 µM]; TexasRed fluor: -4%[11.2 µM]

What do the screens show for `[N-]=C=C1C(=O)NC(=O)C([n+]2ccc(-c3ccncc3)cc2)C1c1ccccc1C(F)(F)F` (configuration not stated)?
TRb SRC2 PPI: 6%; RGS12 GoLoco inh: -17%; GCN5L2 inh: -3%; TexasRed fluor: -1%; VDR inhibitor: 28µM*

Results for Cc1ccccc1N=Cc1cccc(O)c1O ?
TRb SRC2 PPI: -26%; RGS12 GoLoco inh: -19%; GCN5L2 inh: -19%; TexasRed fluor: -12%; VDR inhibitor: 14µM*

What do the screens show for `O=C(O)/C(=C\c1ccccc1)Cc1ccccc1`?
RGS12 GoLoco inh: 7%[14.2 µM]

What do the screens show for `CC[n+]1c(/C=C(\C)OC)sc2ccccc21`?
TRb SRC2 PPI: -2%; RGS12 GoLoco inh: 28%; GCN5L2 inh: -6%; TexasRed fluor: 1%; VDR inhibitor: 13%

How did CCc1cccc(CC)c1NC(=O)CSc1nnc(C2CC2)n1N do in these assays?
GCN5L2 inh: -2%; VDR inhibitor: -14%

What do the screens show for `CC[C@H](C)[C@H](NC(=O)[C@H](CCCNC(=N)N)NC(=O)[C@@H](NC(=O)[C@H](CCCNC(=N)N)NC(=O)[C@H](CCCCN)NC(=O)[C@H](CCCNC(=N)N)NC(=O)[C@@H](NC(=O)[C@H](CC(N)=O)NC(=O)[C@@H](N)CS)[C@@H](C)O)[C@@H](C)CC)C(=O)N[C@@H](CCC(N)=O)C(=O)N[C@@H](CCCNC(=N)N)C(=O)NCC(=O)N1CCC[C@H]1C(=O)NCC(=O)N[C@@H](CCCNC(=N)N)C(=O)N[C@@H](C)C(=O)N[C@@H](Cc1ccccc1)C(=O)N[C@H](C(=O)N[C@H](C(=O)N[C@H](C(=O)NCC(=O)N[C@@H](CCCCN)C(=O)O)[C@@H](C)CC)[C@@H](C)O)C(C)C`?
TRb SRC2 PPI: 6%; GCN5L2 inh: 5%; TexasRed fluor: -3%; VDR inhibitor: inconclusive

Results for O=C(O)c1ccc(/C=N\N=C2c3ccccc3-c3ccccc32)cc1 ?
RGS12 GoLoco inh: 1%[14.2 µM]

What do the screens show for `CSCC[C@H](NC(=O)[C@H](CC(C)C)NC(=O)[C@H](CO)NC(=O)[C@H](CCC(=O)O)NC(=O)[C@H](CC(C)C)NC(=O)[C@H](Cc1ccc(O)cc1)NC(=O)[C@H](CCCCN)NC(=O)[C@H](CCCCN)NC(=O)[C@H](C)NC(=O)[C@H](CO)NC(=O)[C@H](CC(C)C)NC(=O)[C@H](CCC(N)=O)NC(=O)CNC(=O)[C@H](CC(C)C)NC(=O)[C@H](CC(C)C)NC(=O)[C@H](CCCCN)NC(=O)[C@H](CO)NC(=O)[C@H](Cc1ccccc1)NC(=O)[C@H](CC(=O)O)NC(=O)[C@H](CO)NC(=O)[C@@H](NC(=O)[C@H](Cc1ccccc1)NC(=O)[C@@H](NC(=O)CNC(=O)[C@H](CC(=O)O)NC(=O)[C@H](C)NC(=O)[C@@H](N)Cc1cnc[nH]1)C(C)C)[C@@H](C)O)C(N)=O`?
TRb SRC2 PPI: -7%; GCN5L2 inh: -3%; TexasRed fluor: -7%; VDR inhibitor: -5%

Results for N#C/C(=C\c1cccc(Oc2ccccc2)c1)C(=O)N1CCOCC1 ?
TRb SRC2 PPI: -3%; RGS12 GoLoco inh: -14%; GCN5L2 inh: -4%; TexasRed fluor: -3%; VDR inhibitor: 45µM*

How did N#CC(=C(\N)Sc1ccccc1N)/C(C#N)=C(/N)Sc1ccccc1N do in these assays?
TRb SRC2 PPI: 3%; RGS12 GoLoco inh: -11%; GCN5L2 inh: -15%; TexasRed fluor: -1%

How did O=C1Nc2ccccc2C(=O)C1(Cl)Cc1ccccc1 (configuration not stated) do in these assays?
TRb SRC2 PPI: 1%; RGS12 GoLoco inh: -3%; GCN5L2 inh: -14%; TexasRed fluor: -3%; VDR inhibitor: 28µM*

What do the screens show for `O=c1cc(-c2ccc(O)cc2)oc2cc(OC3OC(CO)C(O)C(O)C3O)c(C3OC(CO)C(O)C(O)C3O)c(O)c12` (configuration not stated)?
TRb SRC2 PPI: 7%; GCN5L2 inh: -13%; TexasRed fluor: -21%; VDR inhibitor: 1%

What do the screens show for `O=C(NC1CC1)c1ccc(NC(=O)C2CCC2)cc1`?
VDR inhibitor: 79µM*

How did Cn1c(/C=C/c2ccc(Br)cc2)c([N+](=O)[O-])c(=O)n(C)c1=O do in these assays?
GCN5L2 inh: 1%; VDR inhibitor: 50µM*

What do the screens show for `NNC(=O)CN1C(c2ccccc2Br)=Nc2ccc(Br)cc2C1c1ccccc1` (configuration not stated)?
TRb SRC2 PPI: 13%; RGS12 GoLoco inh: -2%; GCN5L2 inh: -11%; TexasRed fluor: 1%; VDR inhibitor: 71µM*

How did N#CN=c1snc(-c2ccccc2Cl)n1-c1ccccc1Cl do in these assays?
VDR inhibitor: -11%
